Measured values as given in PubChem BioAssay (NCATS).
Results filed as inconclusive are left out. Active and inactive are the calls of the source. Calls come from the whole dose curve; as a rule, active = well fitted curve in the direction sought with a large enough effect; inconclusive = small, poorly fitted or top-dose-only effect, or another doubt; inactive = no such curve, though single readings can be large; an effect the other way counts as inactive or inconclusive.

Columns and labels:
[1] = molecular target: Cellular tumor antigen p53 (Homo sapiens) (UniProt P04637); assay: Primary qHTS for small molecule compounds that upregulate eGFP-tagged delta133p53alpha (in N-terminal) cells. (AID 2060322); settings: NCI-H358 eGFP-delta133p53alpha fluorescence, 24 h; activation: hits give high values; note: nearly all actives have a fitted effect of over 75% in size; note: potency is the fitted concentration of half-maximal effect;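 for activation: cells pre-induced with doxycycline then dosed without doxycycline; series mostly up to about 56 µM; 0% = DMSO vehicle and 100% = reference activator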
How it was run: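 NCI-H358 cells pre-induced 24 h with 10 ng/ml doxycycline for eGFP-delta133p53alpha, plated dox-free and exposed 24 h at 37C to titrated compounds. Fixed, Hoechst-stained; gated GFP peak intensity by laser scanning cytometry, normalized to DMSO (0%) and 57.5 uM 5-azacytidine (100%).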

[2] = molecular target: Aldehyde dehydrogenase, mitochondrial (Homo sapiens) (UniProt P05091); assay: qHTS for Inhibitors of the Aldehyde Dehydrogenase Family (ALDH2) Primary screen (AID 2061308);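 note: plate controls were vehicle for no effect and reference inhibitor for full effect; nearly all actives have a fitted effect of over 55% in size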
[3] = molecular target: Retinaldehyde dehydrogenase 3 (Homo sapiens) (UniProt P47895); assay: qHTS for Inhibitors of the Aldehyde Dehydrogenase Family (ALDH1A3) Primary screen (AID 2061315);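 note: plate controls were DMSO vehicle for no effect and reference inhibitor for full effect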
[4] = BET inhibitor-based combinations targeting novel dependencies in MECOM-rearranged (r) AML: SET-2 cell line (AID 2202231); settings: SET-2 AML cells viability, CellTiter-Glo luminescence, 48 h; viability: hits give low values, concentration not given here; note: nearly all actives have a fitted effect of over 35% in size; note: potency is the fitted concentration of half-maximal effect;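 for viability: plate controls were DMSO treated cells for no effect and wells without cells for full effect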
How it was run: (§1)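 A 48 hr incubation preceded viability reading by CellTiter-Glo, with 15 min room-temperature development. Dose series had 11 points; normalization used DMSO and empty wells; AUC was computed and mean-centered per line as Z-AUC.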

[5] = BET inhibitor-based combinations targeting novel dependencies in MECOM-rearranged (r) AML: OCI-AML3 cell line (AID 2202232); settings: Potency: OCI-AML3 viability; note: nearly all actives have a fitted effect of over 35% in size; note: potency is the fitted concentration of half-maximal effect
How it was run: as §1

[6] = BET inhibitor-based combinations targeting novel dependencies in MECOM-rearranged (r) AML: MV-4-11 cell line (AID 2202233); note: nearly all actives have a fitted effect of over 45% in size; note: potency is the fitted concentration of half-maximal effect
How it was run: (§2)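 Each compound is tested in an 11-point concentration series against 500 seeded cells/well for 48 hr. The luminescent viability signal is normalized to DMSO and blank wells, then reduced to AUC and a cell-line-centred Z-AUC.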

[7] = BET inhibitor-based combinations targeting novel dependencies in MECOM-rearranged (r) AML: HNT-34 cell line (AID 2202234); note: nearly all actives have a fitted effect of over 35% in size; note: potency is the fitted concentration of half-maximal effect
How it was run: as §2

[8] = BET inhibitor-based combinations targeting novel dependencies in MECOM-rearranged (r) AML: UCSD-AML1 cell line (AID 2202235); note: nearly all actives have a fitted effect of over 40% in size; note: potency is the fitted concentration of half-maximal effect
How it was run: as §2

[9] = BET inhibitor-based combinations targeting novel dependencies in MECOM-rearranged (r) AML: AML-191 cell line (AID 2202236; note: nearly all actives have a fitted effect of over 35% in size; note: potency is the fitted concentration of half-maximal effect)
How it was run: as §1

[10] = BET inhibitor-based combinations targeting novel dependencies in MECOM-rearranged (r) AML: AML-194 cell line (AID 2202237; note: nearly all actives have a fitted effect of over 40% in size; note: potency is the fitted concentration of half-maximal effect)
How it was run: as §1

Sequence of Cellular tumor antigen p53 (Homo sapiens) (P04637 whole entry, looked up): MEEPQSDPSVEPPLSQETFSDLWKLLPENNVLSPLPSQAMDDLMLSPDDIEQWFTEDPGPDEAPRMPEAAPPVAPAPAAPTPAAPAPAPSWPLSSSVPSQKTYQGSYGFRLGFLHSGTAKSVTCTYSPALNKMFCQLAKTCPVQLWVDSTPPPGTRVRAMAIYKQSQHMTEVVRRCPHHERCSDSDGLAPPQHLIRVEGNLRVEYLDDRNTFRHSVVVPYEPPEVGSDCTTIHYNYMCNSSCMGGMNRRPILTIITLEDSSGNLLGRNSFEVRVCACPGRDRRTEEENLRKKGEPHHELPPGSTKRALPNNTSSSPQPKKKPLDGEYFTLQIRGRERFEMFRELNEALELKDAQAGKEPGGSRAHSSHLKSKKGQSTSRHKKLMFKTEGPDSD

C=C1C(=O)[C@@]23C(CC[C@@H]1[C@H]2O)[C@@]12CO[C@]3(O)[C@@H](O)[C@@H]1C(C)(C)CC[C@@H]2O (stereo partly drawn)
inactive: Potency [2] | Potency [3]
active: Potency [1] 27.3 µM | Potency [4] 9.34 µM | Potency [5] 3.32 µM | Potency [6] 2.63 µM | Potency [7] 2.35 µM | Potency [8] 5.9 µM | Potency [9] 8.33 µM | Potency [10] 11.8 µM

CN1CCN(C2CCN(C(=O)Nc3cc(Oc4ccc(NC(=O)C5(C(=O)Nc6ccc(F)cc6)CC5)c(F)c4)ccn3)CC2)CC1
inactive: Potency [2] | Potency [3]
active: Potency [1] 26.9 µM | Potency [4] 20.9 µM | Potency [5] 23.5 µM | Potency [6] 0.296 µM | Potency [7] 3.72 µM | Potency [8] 7.42 µM | Potency [10] 11.8 µM

CNC(=O)c1ccccc1Nc1nc(Nc2ccc3c(c2OC)CCC[C@@H](N2CCN(CCO)CC2)C3)ncc1Cl
inactive: Potency [2] | Potency [3] | Potency [5] | Potency [6] | Potency [7] | Potency [8] | Potency [9] | Potency [10]
active: Potency [1] 9.53 µM | Potency [4] 18.6 µM

COc1cc(OC)c(/C=C/S(=O)(=O)Cc2ccc(OC)c(NCC(=O)O)c2)c(OC)c1
active: Potency [4] 0.296 µM | Potency [5] 0.209 µM | Potency [6] 0.263 µM | Potency [7] 0.166 µM | Potency [8] 0.263 µM | Potency [10] 0.263 µM
inactive: activation [1] 17.9% | Potency [2] | Potency [3]

Clc1cc2c(NC3CCCC3)nnc(-c3ccncc3)c2cc1Cl
inactive: activation [1] -9% | Potency [2] | Potency [3] | viability [4] 112% | Potency [6] | Potency [7] | Potency [8] | Potency [9] | Potency [10]
active: Potency [5] 0.468 µM
